Bioassay records: PubChem, Broad Institute
Hits are enriched below; roughly 2.2% of the tested compounds scored in any of these assays.
ID4 SMM – binds human ID4 protein on microarray; P47928; small molecule microarray, Flag-ID4 binding, fluorescence F/B; calls only; 31,000 compounds, 1.2% hits; AID 624137; call rule not given here;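 note: a binder raises fluorescence above local background on the spot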
Target sequence (P47928 whole entry, looked up): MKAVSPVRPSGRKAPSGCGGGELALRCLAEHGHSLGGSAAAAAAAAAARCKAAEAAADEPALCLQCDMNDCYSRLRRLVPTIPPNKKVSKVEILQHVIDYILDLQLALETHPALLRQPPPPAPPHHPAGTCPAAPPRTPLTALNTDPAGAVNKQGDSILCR
mut p53 react – restores mutant p53 pathway signaling in SW480 cells; activation, % at 9.98 µM; 28,000 compounds, 1.5% hits; SW480 PUMA-promoter luciferase, p53 mutant reactivation; AID 624151; in the data active = activation above about 52%; inconclusive = no clear call, values can overlap the other calls
* marks the source's active call; other numbers are inactive results; i = inactive; ? = inconclusive; / = no result given; + = active, no number.

SMILES	ID4 SMM	mut p53 react
COc1ccccc1NC(=O)Cn1nnc2sc3c(c2c1=O)CCC(C)C3 (stereo not given)	i	17.2
COc1ccc(NC(=O)COc2ccccc2CO)cc1	i	25.2
Cc1sc2ncn(CC(=O)NCc3ccco3)c(=O)c2c1-c1ccc(Cl)cc1	i	-4.0
O=C(CSc1nc2ccc(NC(=O)c3ccccc3)cc2s1)Nc1cccc([N+](=O)[O-])c1	i	59.5*
C[C@H]1CCCCO[C@H](CN(C)S(=O)(=O)c2cccs2)[C@@H](C)CN([C@@H](C)CO)C(=O)c2cc(NC(=O)CCC(F)(F)F)ccc2O1	/	1.9
Cc1ccc(-c2cc(C(=O)NCCCN3CCOCC3)no2)cc1	i	-10.9
CC(=O)n1nc(-c2ccc(Cl)cc2)nc1NCc1ccco1	i	148.4*
Cn1ccc2cc3c(cc21)CCN3C(=O)Nc1cccnc1	i	68.6*
COc1ccc(NC(=O)CNC(=O)c2ccco2)cc1	i	29.8
Cc1ccc(NC(=O)CNC(=O)c2ccco2)cc1	i	58.8*
CN1CCN(C(=O)CN(c2cccc(Cl)c2)S(=O)(=O)c2ccc(Cl)cc2)CC1	i	-3.9
CC(C)C#Cc1cnc2c(c1)C(=O)N([C@@H](C)CO)C[C@H](C)[C@@H](CN(C)C(=O)CC1CC1)O2	i	-3.9
CN(C)CCCC[C@@H]1NC(=O)[C@H]2C[C@@H](C(=O)NCc3ccc(F)cc3)[C@@H](c3ccc(O)cc3)N2C1=O	i	/
C[C@@H]1CN([C@@H](C)CO)C(=O)c2cccc(N(C)C)c2O[C@H]1CN(C)S(=O)(=O)c1ccc(Cl)cc1	i	-7.2
O=C(C[C@H]1C=C[C@@H](NS(=O)(=O)c2ccc(F)cc2)[C@@H](CO)O1)NC1CCCCC1	i	/
Cc1ccc(S(=O)(=O)N(C)C[C@@H]2Oc3ccc(NC(=O)C4CCCCC4)cc3C(=O)N([C@H](C)CO)C[C@H]2C)cc1	/	20.6
Cc1ccn2cc(-c3cccc(NS(=O)(=O)c4cc([N+](=O)[O-])ccc4C)c3)nc2c1	i	110.8*
C[C@@H]1CCCCO[C@H](CN(C)Cc2ccccc2)[C@@H](C)CN([C@@H](C)CO)C(=O)c2cc(NC(=O)CCCN(C)C)ccc2O1	i	2.7
Cc1ccc(O)c(N=Nc2ccccc2)n1	i	103.0*
COc1ccc(-c2nc3ccccc3s2)cc1NC(=O)COc1ccc(Br)cc1	i	79.1*
COc1ccc(OCC(=O)Nc2ccc(C)cc2[N+](=O)[O-])cc1	i	135.5*
C=C1C(=O)O[C@@H]2/C=C(/CO[C@@H]3O[C@H](CO)[C@@H](O)[C@H](O)[C@H]3O)CC/C=C3\C[C@H](OC3=O)[C@@H]12	/	3.4
Cc1sc2ncnc(SCC(=O)Nc3ccc(C(N)=O)cc3)c2c1C	i	3.3
O=C1CCc2cc(OCc3ccc(Cl)cc3)ccc2O1	i	7.7
Cc1ccc(NC(=O)COc2ccc(C(C)(C)C)cc2)c([N+](=O)[O-])c1	i	18.0
SMILES	ID4 SMM	mut p53 react
Cc1cccc(NC(=O)c2ccccc2OCC(=O)Nc2cccc([N+](=O)[O-])c2)c1C	i	-4.5
Cc1cc(=O)oc2cc(NC(=S)NCc3ccccn3)ccc12	i	81.2*
Cc1noc(C)c1NC(=O)N(C)C[C@H]1Oc2ccc(NC(=O)Nc3ccc(F)cc3)cc2C(=O)N([C@H](C)CO)C[C@@H]1C	i	6.4
COc1ccccc1NC(=O)N(C)C[C@H]1OCc2cnnn2CCCC(=O)N([C@@H](C)CO)C[C@H]1C	i	-10.2
O=C(Nc1ccccc1C(=O)NCc1ccco1)c1ccc(-c2ccccc2)cc1	i	57.7*
Cc1cc(=O)oc2cc(NC(=S)NCCCN3CCCC3=O)ccc12	i	38.7
O=C(COc1ccccc1)Nc1ccc2oc(-c3ccc(Cl)cc3Cl)nc2c1	i	0.1
CCn1c(SCC(=O)Nc2ccc(C(N)=O)cc2)nnc1-c1ccc(F)cc1	+	-4.8
C[C@H]1CN([C@@H](C)CO)C(=O)c2cccc(N(C)C)c2O[C@@H]1CN(C)S(=O)(=O)c1ccc(Cl)cc1	+	-4.5
O=C(C[C@@H]1CC[C@H](NC(=O)Nc2ccc(F)cc2)[C@H](CO)O1)NCc1cccc(F)c1	i	/
C[C@H](CO)N1C[C@H](C)[C@@H](CN(C)S(=O)(=O)c2cccs2)Oc2ccc(NC(=O)CCCN(C)C)cc2C1=O	+	6.2
Cc1cc(Cl)cc(Cl)c1OCC(=O)Nc1ccccc1[N+](=O)[O-]	i	10.0
O=C(NCCc1c[nH]c2ccccc12)Nc1cccc2ccccc12	i	12.6
CC(C)(Oc1ccc(Cl)cc1)C(=O)NCc1ccco1	i	3.4
C[C@@H]1CN([C@H](C)CO)C(=O)CCCn2nncc2CO[C@@H]1CN(C)Cc1ccc(Oc2ccccc2)cc1	+	-1.7
C[C@@H]1CN([C@@H](C)CO)C(=O)CCCn2cc(nn2)CO[C@@H]1CN(C)CC1CCCCC1	i	/
C[C@H](CO)N1C[C@H](C)[C@@H](CN(C)S(=O)(=O)c2ccccc2)OCCCC[C@H](C)Oc2ccc(N(C)C)cc2C1=O	i	4.9
O=C(NCc1ccc(F)cc1)[C@H]1C[C@H]2C(=O)N[C@@H](Cc3ccccc3)C(=O)N2[C@H]1c1cccc(OCCO)c1	+	/
C[C@@H]1CN([C@@H](C)CO)C(=O)c2cc(C#Cc3cccc(F)c3)cnc2O[C@H]1CN(C)C(=O)C1CC1	i	/
O=C(NCCc1c[nH]c2ccccc12)NC1CCCCC1	i	84.2*
O=C(NCc1ccccn1)C(=O)Nc1ccccc1F	i	60.5*
COc1ccc(S(=O)(=O)Nc2ccc3c(c2)C(=O)N([C@@H](C)CO)C[C@@H](C)[C@@H](CN(C)CC2CC2)O3)cc1	i	3.7
CC(=O)Nc1ccc(OCC(=O)Nc2ccc(Cl)c(Cl)c2)cc1	i	64.6*
Cc1ccc(Nc2nc(Oc3ccc(=O)[nH]n3)nc(N3CCOCC3)n2)cc1	+	-16.9
O=C(NCc1ccco1)C1CCC(N2C(=O)C3C4CCC(C4)C3C2=O)CC1 (stereo not given)	i	-2.0
SMILES	ID4 SMM	mut p53 react
Cc1cc(C)nc(SCC(O)COc2ccccc2)n1 (stereo not given)	i	?
COc1ccc(NC(=O)Nc2cccc3c2O[C@@H](CN(C)Cc2ccncc2)[C@@H](C)CN([C@H](C)CO)C3=O)cc1	/	1.0
Cc1ccc(NC(=O)CSc2nnc(-c3ccccc3)n2-c2ccccc2)cc1Cl	i	-8.6
c1ccc(CCn2c3ccccc3c3nnc(SCc4ccc5nonc5c4)nc32)cc1	i	61.5*
O=C(Nc1ccc(S(=O)(=O)N2CCOCC2)cc1)c1cc(-c2ccncc2)nc2c(Cl)cccc12	i	-21.2
Cc1noc(C)c1S(=O)(=O)Nc1ccc2c(c1)C(=O)N([C@H](C)CO)C[C@H](C)[C@@H](CN(C)C(=O)c1ccncc1)OCCCC[C@@H](C)O2	i	2.2
Cc1cc(Cl)c(S(=O)(=O)Nc2ccc3c(c2)CCC3)cc1OCC(N)=O	i	-9.0
COC(=O)c1ccc(NC(=O)CSc2nnc(-c3ccc(NC(C)=O)cc3)n2C)cc1	+	-14.5
C[C@@H]1CN([C@H](C)CO)S(=O)(=O)c2ccc(-c3cccc(C(=O)N(C)C)c3)cc2O[C@@H]1CN(C)C(=O)Cc1ccccn1	/	10.1
Cc1ccc([N+](=O)[O-])cc1S(=O)(=O)NCc1cccnc1	i	-7.3
CC(C)C[C@@H]1NC(=O)[C@@H]2C[C@H](C(=O)NCc3ccc(F)cc3)[C@H](c3cccc(OCCO)c3)N2C1=O	i	/
CC(=O)c1cccc(NC(=O)C2CCCN(S(=O)(=O)c3ccccc3)C2)c1 (stereo not given)	+	-4.3
COc1ccc(CN(C)C[C@H]2Oc3c(NC(=O)Nc4ccc5c(c4)OCO5)cccc3C(=O)N([C@H](C)CO)C[C@@H]2C)cc1	i	61.5*
Nc1nc(Nc2ccccc2)nc2c1ncn2C1OC(CO)C(O)C1O (stereo not given)	i	-2.2
NCCCCCCNC(=O)[C@@H]1C[C@@H]2C(=O)NCC(=O)N2[C@@H]1c1cccc(OCCO)c1	+	/
